Hits are enriched below; roughly 0.9% of the tested compounds scored in any of these assays.
CDC25B CDK2 inh – human CDC25B-CDK2/CyclinA binding inhibition; P30305+P24941; HTRF CDC25B-CDK2/CyclinA binding, anti-His/anti-Flag; hits give high values; z-score (concentration not given with the values); 0.72% of 94,000 active; AID 1259370; in the data active means z-score above about 3.2
HIV TAR-Tat – HIV-1 TAR-Tat binding disruption; HIV-1 TAR RNA, Tat peptide displacement FRET; hits give high values; z-score (concentration not given with the values); 0.6% of 100,000 active; active means z-score of 3 or more in at least 2 runs
* = called active by the depositor; . = no result given; ! = not active in a repeat.

SMILES	CDC25B CDK2 inh	HIV TAR-Tat
Cc1ccnc(N2C(=O)c3ccccc3C2Nc2ccccc2)c1 (centres undefined)	0.36	1.23
CN(C(=O)c1cc2c(s1)-c1ccsc1CC2)C1CCCCC1	.	0.08
COc1ccc(C2CC(=O)Nc3nc(N)[nH]c(=O)c32)cc1 (centres undefined)	1.19	0.84
CCOC(=O)C1CCN(c2ncnc3sc(C(=O)O)c(C)c23)CC1	.	15.9*
CCOC(=O)c1c(C)oc2ccc(OC(C)C(=O)O)cc12 (centres undefined)	-0.51	.
CC(C)C[C@@H](C=O)NC(=O)[C@H](CC(C)C)NC(=O)[C@H](CC(C)C)NC(=O)OCc1ccccc1	.	3.88*!
N#CC1=C2N=C(N)c3ccccc3N2C2=C(C(=O)CCC2)C1c1cccc(Cl)c1 (centres undefined)	19.5*	-3.56
CC(C)(Oc1ccc(Cl)cc1)C(=O)Nc1nnc2n1CCCS2	.	0.95
O=c1cc(CSc2ccc(Cl)cc2)nc2sc(-c3ccco3)nn12	-2.17	1.61
CC(C)NC(=O)CCC(=O)N1CC(C)Oc2ccccc21 (centres undefined)	-1.47	-0.31
COc1cc2ncc(S(=O)(=O)c3ccccc3)c(N3CCCCC3)c2cc1OC	5.93*	-0.26
COc1cc(OC)c(NC(=O)C(C)Sc2nnc(-c3ccoc3C)o2)cc1Cl (centres undefined)	-0.34	1.72
CCn1cc(C(=O)N2CCc3ccccc32)c(=O)c2cc(S(=O)(=O)N3CC(C)CC(C)C3)ccc21 (centres undefined)	-0.41	1.95
COc1cc(C2CC(c3c(O)n(C)c(=O)n(C)c3=O)=Nc3ccccc3S2)ccc1O (centres undefined)	-1.71	1.21
CCc1ccc(S(=O)(=O)Nc2cc(Br)c(O)c3ccccc23)cc1	17.9*	.
O=C(CCC(=O)N1c2ccccc2NC2=C(C(=O)CCC2)C1c1ccco1)NC1CCCCC1 (centres undefined)	.	3.61*
Cc1nc2ccc(S(=O)(=O)NC(C(=O)NC3CCCC(C)C3C)C(C)C)cc2s1 (centres undefined)	-2.24	-0.85
COc1ccc(Br)cc1C1OCCn2c(-c3ccccc3)c3c(=O)n(C)c(=O)n(C)c3c21 (centres undefined)	-1.97	-0.78
CC1O[C@@H](Oc2c(-c3ccc(O)c(O)c3)oc3cc(O)cc(O)c3c2=O)[C@H](O)[C@H](O)[C@H]1O (some centres undefined)	.	2.79
Cc1ccc2nc(Nc3nc4c(c(=O)[nH]3)CCCC4)nc(C)c2c1	10.2	0.36
O=C1CCN(c2cc(Nc3cccc(F)c3)c3c4c(onc24)-c2ccccc2C3=O)CC1	7.78*	17.2*
N#CC1=C2SCN(Cc3ccco3)CN2C(=O)CC1c1ccc(OCc2ccc(Cl)cc2)cc1 (centres undefined)	-0.73	-1.57
COc1ccc(Br)cc1C1CC(=O)N2CN(C)CSC2=C1C#N (centres undefined)	5.05	3.31
CCCc1cc(=O)n2nc(N3CCC(C(=O)N4CCN(C)CC4)CC3)sc2n1	-1.92	2.21
O=C1CC(c2ccco2)CC2=C1C(c1ccco1)Nc1ccccc1N2 (centres undefined)	-0.52	0.63
SMILES	CDC25B CDK2 inh	HIV TAR-Tat
Cc1nn(-c2nncc(-c3ccc(F)cc3)n2)c2c1C(c1ccc(F)cc1)CC(=O)N2 (centres undefined)	1.07	1.41
CCCCC(=O)Nc1nc2nc(C)cc(=O)n2[nH]1	0.04	-0.56
NC(=O)CN1C(=O)C(O)(CC(=O)c2ccc(F)cc2)c2ccccc21 (centres undefined)	16.1*	-0.04
NC(=O)c1cccc2c1NC(C(=O)O)C1CC=CC21 (centres undefined)	0.33	27.2*
CCOC(=O)c1ccc(NC2=C(N3CCCCC3)C(=O)c3ccccc3C2=O)cc1	17.2*	.
O=C(c1ccc(Oc2cc(Cl)cc(Cl)c2)o1)N1CCN(Cc2cccnc2)CC1	-1.47	.
Nc1cc2c(=O)c3cc(Cl)cc(Cl)c3[nH]c2c2c1C(=O)c1ccccc1C2=O	10.1*	.
CC(C)(C)NC(=O)c1cccc(N2C(=O)c3cccc([N+](=O)[O-])c3C2=O)c1	0.16	.
O=S(=O)(c1cccc(F)c1)N1CCN(Cc2ccc3c(c2)OCO3)CC1	-1.27	.
N#CC1=C2SCN(c3ccc(F)cc3)CN2C(=O)CC1c1c(F)cccc1Cl (centres undefined)	1.25	-0.67
CC(C)NCC(O)COc1ccc(COCCOC(C)C)cc1 (centres undefined)	5.24*	-0.4
C=CCSc1nc2c(c(=O)[nH]1)C(c1cc(F)cc(F)c1)CC(=O)N2 (centres undefined)	-1.42	-0.27
CCC1(CC)Cc2ccccc2C(NC(=O)NCC(C)C)=C1C#N	-2.13	0.9
NC(=O)C[n+]1cc(Br)ccc1N	1.63	.
CCOc1ccccc1NC(=O)N1c2ccccc2NC2=C(C(=O)CCC2)C1c1cccs1 (centres undefined)	.	21.1*
O=C(O)c1cc(-c2cc(C(=O)O)c3ccccc3n2)nc2ccccc12	1.55	1.12
N#CC1=C2N=C(N)c3ccccc3N2C2=C(C(=O)CCC2)C1c1ccc(Cl)cc1 (centres undefined)	-1.28	1.53
CCn1c[n+](CC(O)COc2ccccc2)c2ccccc21 (centres undefined)	-0.35	1.19
COC(=O)C1=C(N)Oc2ccccc2C1C(C#N)C#N (centres undefined)	18.6*	.
COc1cc(NC(=O)/C=C/c2ccccc2Cl)c(OC)cc1Cl	-0.78	.
O=c1[nH]cccc1-c1nc(-c2ccccn2)no1	-0.75	2.2
Cc1c(C(=O)O)sc2ncnc(NCCC3=CCCCC3)c12	.	6.61*
Cc1ccc(-c2nc3ccc(N)cc3[nH]2)cc1	-1.96	-7.56
COc1cc(OC)c(NC(=O)Nc2sc3nc4n(c(=O)c3c2C)CCC(C)CC4)cc1Cl (centres undefined)	11.3*	0.31
CCOc1ccc(Br)cc1CNc1ccc2[nH]c(=O)[nH]c2c1	7.51*	-4.46
SMILES	CDC25B CDK2 inh	HIV TAR-Tat
N#CCCNc1ccc(N=Nc2ccc(Cl)cc2)cc1	-0.33	.
CC(N)=NCCCC[C@@H](N)C(=O)O	0.56	.
COc1cc(C2C3=C(Nc4nc(N)[nH]c(=O)c42)c2ccccc2C3=O)ccc1O (centres undefined)	2.72	5.64*
O=C1c2c(O)cc(O)cc2OC(c2ccc(O)c(O)c2)C1O (centres undefined)	-1.04	.
CCc1cc2c(=O)oc(-c3ccccc3)nc2s1	-0.8	0.63
CC1CCN(C(=O)CCc2nnc3ccc(N4CCOCC4)nn23)CC1	.	0.88
CN(Cc1cnn(-c2ccccc2)c1)C(=O)Cn1c(=O)oc2ccccc21	.	1.16
CC(C)OCCCNC(=O)CSc1ccsc1[N+](=O)[O-]	-0.63	0.49
Cc1ccc(Cl)cc1Nc1c(C)c(C)nc2ncnn12	.	0.58
COC(=O)c1ccc(Nc2cc(N3CCOCC3)c3noc4c3c2C(=O)c2ccccc2-4)cc1	7.56*	3.37
CCc1nnc(NC(=O)c2cc(-c3cccs3)on2)s1	-1.05	0.4
COc1ccc(-c2c3c(=O)n(C)c(=O)n(C)c3c3n2CCOC3c2ccc(Br)cc2)cc1 (centres undefined)	-1.77	2.33
O=C(O)c1sccc1S(=O)(=O)Nc1ccccc1N1CCOCC1	18.6*	.
O=C(Nc1ccc(C(=O)NCc2cccnc2)cc1)C1=CSCCO1	.	1.63
COc1ccc(O)c(C2Nc3ccccc3-n3c(-c4ccccc4)c4c(=O)n(C)c(=O)n(C)c4c32)c1 (centres undefined)	-0.2	1.73
Cc1noc(NS(=O)(=O)c2ccc(NC(=O)c3nn(-c4ccccc4)ccc3=O)cc2)c1C	-0.82	15.6*
CCOC(=O)c1c(C)[nH]c(C)c1S(=O)(=O)Nc1cc(C)cc(C)c1	.	0.38
CC1Cc2cc(S(=O)(=O)NC3CCCC3)ccc2N1C(=O)C1CCC1 (centres undefined)	.	1.54
Cc1noc(C)c1S(=O)(=O)Nc1cccc(Cl)c1	0.21	0.27
Cc1sc2ncn(CC(=O)N3CCN(C)CC3)c(=O)c2c1S(=O)(=O)N1CCCCC1	-0.41	.
COc1cccc(C2C(C#N)=C3N=C(N)c4ccccc4N3C3=C2C(=O)CCC3)c1 (centres undefined)	-1.68	-1.69
